# Bioassay records as filed in PubChem BioAssay.
# Sampled rows, rich in hits. Any-hit rate of the full collection: about 7%.
# DRD3 agonist: activates the human D3 dopamine receptor | P35462 | D3R DiscoveRx beta-arrestin cells, luminescence, 90 min | max activation, % | 0.58% of 410,000 active | AID 652048; in the data active = max activation above about 30%; also: 0% is about no effect
# Target sequence (P35462 whole entry, looked up): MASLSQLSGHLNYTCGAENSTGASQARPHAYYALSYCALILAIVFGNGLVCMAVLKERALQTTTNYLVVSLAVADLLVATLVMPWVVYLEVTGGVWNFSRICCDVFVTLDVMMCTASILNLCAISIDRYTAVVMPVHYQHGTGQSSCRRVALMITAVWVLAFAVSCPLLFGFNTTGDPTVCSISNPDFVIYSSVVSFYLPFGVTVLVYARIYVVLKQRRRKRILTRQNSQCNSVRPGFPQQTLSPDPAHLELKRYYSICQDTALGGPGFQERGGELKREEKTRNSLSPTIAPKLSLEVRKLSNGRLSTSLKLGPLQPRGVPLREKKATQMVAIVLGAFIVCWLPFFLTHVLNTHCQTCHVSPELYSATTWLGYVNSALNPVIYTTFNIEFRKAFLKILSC
#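 Agonist mode: compounds and dopamine controls were applied to plated cells for 90 min at 37 degrees C after an overnight attachment at 1500 cells/well. Luminescent read-out followed 30 - 60 minutes at room temperature with DiscoveRx detection reagent.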
# D3 antag: D3 dopamine receptor (human) antagonism; P35462; 2.5% of 360,000 active; AID 652054; D3R cells, DiscoveRx beta-arrestin luminescence, antagonist mode; hits give low values; max response, negative = inhibition, %; in the data active = max response below about -50%; inconclusive = no clear call, values can overlap the other calls; also: % is scaled to controls: 0 for no effect and ±100 for the full control effect
#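 Cells plated overnight at 1500 cells/well, then exposed to library compounds with dopamine controls for 90 minutes at 37 degrees C. DiscoveRx reagent added for 30–60 minutes at room temperature; luminescence read, quantitative HTS format.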
# S2 tox: reduces viability in counter-screen for ATXN expression inhibitors. S2 cells (HEK-293 line with an ATXN2-luciferase reporter) viability, CellTiter-Fluor protease fluorescence, 24 h. Potency, µM (doses to about 56.7 µM), usual class: cytotoxic. 0.49% of 400,000 active; also: potency is read from the fitted curve at half-maximal effect; nearly all actives have a fitted effect of over 40% in size
# IL-1B inflam inh: inflammasome signaling inhibition, IL-1 beta readout; activity change, % at 57.5 µM; THP-1 LPS/ATP IL-1B secretion, AlphaLISA, 16 h; hits give low values; 4.7% of 360,000 active; in the data active = activity change below about -50%; inconclusive = mostly about -30% to -49%; also: % is scaled to controls: 0 for no effect and ±100 for the full control effect
#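 THP-1 cells pretreated 1 hr with compounds (up to 57.5 uM final), then stimulated with LPS (250 ng/mL final) plus ATP (1.25 mM final); secreted IL-1B measured by AlphaLISA after 16 hr, decreased signal indicating inhibition.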
# ATXN2 expr inh: reduces ATXN2 reporter expression in HEK-293 cells. Potency, µM (series often up to 57 µM), without a hit: at the top dose activity change, negative = inhibition, hits mostly inhibitors. HEK-293 ATXN2-luciferase reporter, luminescence, 24 h. 0.72% of 360,000 active; also: potency is read from the fitted curve at half-maximal effect; % is scaled to controls: 0 for no effect and ±100 for the full control effect; nearly all actives have a fitted effect of over 55% in size
#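 qHTS (up to 57 uM final) was run with 24 h compound exposure of reporter cells at 37 °C. Each well was multiplexed: SteadyGlo luminescence measured ATXN2-luciferase expression after a fluorogenic Gly-Phe-AFC viability readout (25 uM final).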
# a7 integrin act: activators of alpha7 integrin expression for muscular dystrophy; alpha7betagal myoblasts, beta-gal FDG fluorescence, 48 h; Potency, µM (highest dose often 38.3 µM), without a hit: top-dose activation, most hits filed as activators; 0.064% of 350,000 active; AID 624291;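 also: potency is read from the fitted curve at half-maximal effect; 100% = response of the positive control SU9516; nearly all actives have a fitted effect of over 60% in size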
#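 Alpha7betagal+/- myoblasts (passage 13) were plated 16-24 hr, then exposed to compounds (1:260 dilution of DMSO stock) for 48 hours at 37C. After MPER lysis, β-galactosidase reporter activity was read as FDG fluorescence (ex 480/em 540) after 30 minutes.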
# The depositor's hits bear a star; i = inactive; ? = inconclusive; . = no result given; [ ] = dose if it differs, or a comment. Unless noted, calls follow the shape of the dose curve; as a rule, active = well fitted curve in the direction sought with a large enough effect; inconclusive = small, poorly fitted or top-dose-only effect, or another doubt; inactive = no such curve, though single readings can be large; an effect the other way counts as inactive or inconclusive.
SMILES,DRD3 agonist,D3 antag,S2 tox,IL-1B inflam inh,ATXN2 expr inh,a7 integrin act
Cc1ccc(S(=O)(=O)c2nc(-c3ccccc3)oc2NCCN2CCOCC2)cc1,-13,-73*,i,-19,-4%,4%
O=C(Nc1cccc(S(=O)(=O)Nc2ccccc2F)c1)c1ccc2ccccc2n1,8,-2,i,-51*,-19%,0%
CC(=O)c1ccc(NC(=S)NC(C)c2ccc(Cl)cc2Cl)cc1 (stereo not given),-6,-1,?,-73*,-20%,12%
NS(=O)(=O)c1ccc(NC(=O)COC(=O)C2(c3ccccc3F)CCCC2)cc1,-5,-3,?,-62*,-16%,29%
Cc1nc(C)c(-c2ccc(SCC(=O)Nc3ccccc3F)nn2)s1,-5,.,.,.,.,.
CC(=O)N1CCc2c(sc(NC(=O)C3CC3)c2-c2nc3ccccc3s2)C1,-1,11,?,-84*,32µM*,20%
COc1ccc(CNc2ncc(-c3ccc(F)cc3)n2C)c2ccccc12,-11,?,i,-82*,2µM*,5%
CCOC(=O)C1=C(CC)Nc2ccccc2N=C1NC(=O)c1ccc(OC)c(S(=O)(=O)N2CCCCC2C)c1 (stereo not given),2,37,?,?,-33%,14µM*
CC1Cc2ccccc2N1C(=O)COC(=O)/C=C/c1ccc(F)cc1 (stereo not given),1,17,?,-5,.,-13%
CC(C)N1CCC(N2CCN(Cc3nc4ccccc4s3)CC2CCO)CC1 (stereo not given),0,-4,i,26,.,-8%
COc1ccc(-n2c(SCC(=O)Nc3ccc(C(N)=O)cc3)nc3ccccc3c2=O)cc1OC,-13,-9,?,?,8%,16%
COC(=O)c1sc(N)c(C(=O)OC)c1Cn1ncc(Cl)c(Cl)c1=O,-8,?,?,-89*,?,-56%
COc1ccccc1C1(CCN=Cc2ccc(N(C)C)cc2)CCOC(C)(C)C1 (stereo not given),-1,1,i,-64*,-1%,1%
O=C(c1cn(-c2ccccc2)nc1-c1cccc([N+](=O)[O-])c1)N1CCCCC1,3,-7,i,-95*,-10%[11.3 µM],11%
COc1ccc2nc3cc(Cl)ccc3c(Nc3ccc(O)c(CN4CCN(C)CC4)c3)c2c1,-9,-26,?,-114*,?,-56%
COc1ccc(NC(=O)C2CCCN(S(C)(=O)=O)C2)c(OC)c1 (stereo not given),-6,1,?,-21,-6%,-6%
Cc1ccc(S(=O)(=O)N/N=C/c2c(F)cccc2Cl)cc1,-7,-87*,i,16,0%,-1%
CN(C(=O)/C=C/c1ccccc1)C1CCS(=O)(=O)C1 (stereo not given),-6,-3,i,10,1%,4%
Cc1cccc(OCCCN2CCCCCC2)c1,-30,-51*,i,9,-16%,-26%
O=C(NCCc1ccccc1)C1CCCN1S(=O)(=O)c1cccc2nsnc12 (stereo not given),-5,4,i,21,12%,45%
Cc1ccccc1/C=N/Nc1nc2ccccc2[nH]1,-3,5,i,-68*,30%,?
CCN(CC)C(=O)c1ccc(COc2ccccc2Cl)cc1,1,8,i,-59*,14%,-12%
O=C(C=Cc1ccccc1)Nc1ccccc1,-7,12,i,-69*,61%,4%
O=C(c1cccs1)N1CCN(Cc2ccccc2[N+](=O)[O-])CC1,-7,?,i,-1,-2%,-18%
Cc1ccccc1C(=O)N/N=C/c1ccccn1,4,9,i,14,-20%,-22%
SMILES,DRD3 agonist,D3 antag,S2 tox,IL-1B inflam inh,ATXN2 expr inh,a7 integrin act
Cc1c(C(=O)N/N=C/c2cccnc2)sc(N)c1C#N,-8,53,i,-63*,2%,3%
CCNC(=S)N/N=C(\C)c1ccc2ccccc2c1OC(F)F,30*,-5,?,32,?,-30%
COCCNc1nc(NCCN2CCNC2=O)c2sc(-c3ccccc3)cc2n1,-5,-8,i,.,-6%,.
CN(C)/C=N/c1ncc(C(=O)c2ccccc2)s1,-2,-19,i,-6,13%,13%
CC(C)C(C(=O)NCC1CCCO1)N(C(=O)CNS(=O)(=O)c1ccccc1)C1CCCCC1 (stereo not given),0,-5,i,-3,-1%,20%
Cc1cc(C)n2c(SC/C(O)=C(\C#N)c3nc4ccccc4[nH]3)nnc2n1,7,-8,i,6,4%,3%
Nc1ccc2nc(-c3ccccc3)c(-c3ccccc3)nc2c1,2,-6,.,31,0%,-7%
Cc1noc(C)c1COc1ccc(C(=O)Nc2ccccn2)cc1,4,-11,i,-15,12%,?
Cc1ccc(NC2=C(C(=O)c3ccccc3)N(C)S(=O)(=O)c3ccccc32)cc1,-7,-60*,i,-22,-28%,0%
COc1ccc(C(=O)OCCc2sc[n+](CC(=O)c3ccccc3)c2C)cc1,-5,-3,?,-55*,5%,-8%
O=C(COc1ccc(Cl)cc1Cl)NCC1(N2CCOCC2)CCCCC1,-7,-8,i,-65*,?,-16%
CCOc1ccc(S(=O)(=O)NCc2ccccc2Cl)cc1C(N)=O,-4,9,i,-58*,-4%,19%
O=C(CN(Cc1ccccc1)C(=O)CCC(=O)Nc1nccs1)NCC1CCCO1 (stereo not given),-5,-2,i,1,0%,14%
O[C@H](c1cc(C(F)(F)F)nc2c(C(F)(F)F)cccc12)[C@H]1CCCCN1,.,.,i,.,.,.
COc1cccc(CN2C(=O)c3cccc(N)c3C2=O)c1,0,22,.,5,-10%,23%
